A number with no mark means an inactive call. Calls of active or inactive are those of the source.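 How the source made its calls, unless noted: active means growth inhibition above 50% at the single 2 µM test dose, taken to imply half-maximal potency below 2 µM; inactive means the rest.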

The nature of one experiment: antimalarial activity against Dd2 strain (AID 2302).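 Further: 0% = DMSO untreated growth and 100% = chloroquine plus artemisinin killed control.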 The settings on record: P. falciparum Dd2 in RBCs, LDH growth readout, 72 h; at 2 µM; active compounds read high.
On to `Cc1ccccc1Nc1cc(Nc2ccccc2C)c2ccccc2n1`, for which the growth inhibition is 93% (active).
Consider `CCC[C@@H]([C@@H](CC1CCCCC1)C(=O)N[C@H](C(=O)Nc1nccs1)C(C)(C)SC)N(O)C=O`, for which the growth inhibition was 98% (active).
As for `CCNc1cc(C(=O)N[C@@H](Cc2ccccc2)[C@H](O)CNC(C)CC(C)C)c(F)c(N2CCCCS2(=O)=O)c1` (stereo not given in full), the growth inhibition is 66% (active).
The same measure, in the same setting: then `CC1SC(=S)NC1C(=O)O` (stereo not given), with -1%; and `O=C(Nc1ccc(-c2nc3ccccc3[nH]2)cc1)c1ccc(S(=O)(=O)N2CCc3ccccc32)cc1`, with 34%; and `C=CCc1c(C(=O)NCC23CC4CC(CC(C4)C2)C3)[nH]c2ccccc2c1=O`, with 79% (active).
The same measure, in the same setting: then `COc1ccc2nccc(NN=Cc3cccc(F)c3)c2c1`, with 65% (active); and `CN(C)CCC1CCCc2ccc(NC(=O)Nc3cccc(Cl)c3Cl)cc21` (stereo not given), with 11%.
Consider `O=C(Nc1ccc(Cl)c(C(F)(F)F)c1)NC1CCN(CCCCCNC(=O)[C@@H]2C[C@H]2c2ccc(Cl)c(Cl)c2)CC1`, for which the growth inhibition was 41%.
The same measure, in the same setting: then `CO/C(=C\C=C\c1cc2cc(Cl)c(Cl)cc2[nH]1)C(=O)NC1CCN(CCNc2ccccc2)CC1`, with 98% (active).
On to `O=C(Nc1ccc(-c2cccc(-c3nc4ccccc4[nH]3)c2)cc1)Nc1ccc2c(c1)OCO2`, for which the growth inhibition is 65% (active).
`CN1CCN(CC(=O)Nc2ccc(-c3ccc(-c4nc5ccc(C(F)(F)F)cc5[nH]4)cc3)cc2)CC1`: the growth inhibition is 98% (active).
Same read-out and setting: then `O=C(c1cccs1)N1CCN(c2ccc([N+](=O)[O-])c(NC3CC3)c2)CC1`, with 95% (active); and `CC(C)(C)c1ccccc1SC1=C(O)CC2(CCNCC2)OC1=O`, with -4%; and `Cc1cc(C)c(C(=O)Nc2ccc3nc(C)cc(N)c3c2)c(C)c1`, with 14%.
Same read-out and setting: then `CC(=O)Nc1ccc(CN(Cc2cccc(OC(C)(C)C)c2)Cc2ccc3c(c2)OCCO3)cc1`, with 96% (active).
Still for that read-out and setting: then `CC1CCCN(S(=O)(=O)c2ccc(NC(=O)c3cc(-c4ccccc4O)n[nH]3)cc2)C1` (stereo not given), with 49%; and `CC(=O)c1cccc(NC(=O)NC2CCN(c3ccnc(Nc4ccc(F)cc4)n3)C2)c1` (stereo not given), with 94% (active).
For the molecule `O=C(Nc1ccc(C(=O)OCC(c2ccccc2)c2ccccc2)cc1)N[C@@H](Cc1ccc(O)cc1)C(=O)NC1CCN(Cc2ccc(O)cc2)C1` (stereo not given in full), the growth inhibition is -4%.
Still for that read-out and setting: the same measure for `Nc1ccnc2ccc(OCCCCCCc3ccccc3)cc12`: 99% (active).
In the case of `COc1ccc(-c2nonc2NC(=O)c2ccc(C(C)(C)C)cc2)cc1OC`, the growth inhibition is 73% (active).
`O=C(O)c1ccc2c(c1)N(C(=O)CNCc1ccc(F)cc1)CC(=O)N2CCCc1ccccc1`: the growth inhibition was -2%.
For `O=C(c1ccc([N+](=O)[O-])o1)N1CCC(c2cn(Cc3cccc(F)c3)c3ccccc23)CC1`, the growth inhibition was 95% (active).
On the same count and under the same terms, the same measure for `CCN=C1NC2=C(CC(C(C)(C)C)CC2)C2(CCC(C(C)(C)C)CC2)S1` (stereo not given): 99% (active); for `O=C(NCCCCN1CCC(c2ccc3c(c2OC(=O)c2ccc(NC(=O)c4ccc(Cl)cc4)cc2)CCCC3)CC1)c1ccc(NC(=O)c2ccc(Cl)cc2)cc1`: 99% (active); for `COc1ccc(C=CC(=O)NC(=O)c2ccccc2OC(=O)c2ccccc2)cc1OC`: 90% (active).
The same measure, in the same setting: then `Cc1cccc(NC(=O)N(Cc2cc3cc(C)cc(C)c3[nH]c2=O)C2CC2)c1`, with 94% (active); and `CCc1cn2c3c(cc(C(=O)N[C@@H](Cc4ccccc4)[C@H](O)CNCCOC)cc13)N(C)S(=O)(=O)CC2`, with 56% (active); and `CC(C)(C)c1ccc(CN2CCC(NC(=O)c3ccc(-c4cccc(Cl)c4)s3)CC2)cc1`, with 47%.
Regarding `Cc1cc(N[C@@H](CC(C)C)C(=O)NCc2cccs2)nc(NCCc2cccs2)n1`, the growth inhibition was 13%.
Still for that read-out and setting: then `COC(=O)c1cccc(CNCc2cccc(-c3ccc(-c4nc5c(C)cccc5[nH]4)s3)c2)c1`, with 65% (active); and `Oc1ccc(-c2ccccc2)cc1CN1CCCCCC1`, with 85% (active); and `c1cc(CNC2Cc3ccccc3C2)cc(-c2cnc(N3CCNCC3)nc2)c1`, with 65% (active).
As to `COc1cc(Cc2cnc(N)nc2N)c2ccsc2c1OC`, the growth inhibition is 4%.
Same read-out and setting: then `CC(C)Nc1nc(NCCc2cnc[nH]2)nc(NCc2ccc(Cl)c(Cl)c2)n1`, with -1%; and `COC(=O)C(Cc1ccccc1)C(CSCc1ccc(OC)cc1)C(=O)N[C@@H](C(=O)OC(C)(C)C)c1ccc(C(C)(C)C)cc1` (stereo not given in full), with 44%.
For `CC[C@H](NC(=O)c1c(CCCN2CCN(c3ccccc3)CC2)c(-c2ccccc2)nc2cc(O)ccc12)c1ccccc1`, the growth inhibition was 97% (active).
The same measure, in the same setting: then `CC(=O)NC1=NC(C)(C)N(OCCCOc2ccc(Cl)c(Cl)c2)C(NC(C)=O)=N1`, with 94% (active).
Take `CC(CN1CCN(C)CC1)C(=O)Nc1ccc(-c2ccc(-c3nc4ccccc4[nH]3)s2)cc1` (stereo not given): the growth inhibition was 79% (active).
As to `CCN(c1cc(C)nc(Nc2ccc(Cl)cc2)n1)[C@H]1CCN(Cc2ccccc2)C1`, the growth inhibition was 31%.

A short description of a further experiment: human hepatoma cell viability loss – ATP luminescence, cytotoxicity control for P. falciparum antimalarial project, primary screen (AID 2303;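 active means inhibition above 50%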;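 further: 0% = DMSO wells and 100% = digitonin-killed cells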). The settings on record: HepG2 viability, 24-48 h, at 10 µM, active compounds read high.
By inhibition is commonly meant the change of the read-out against control, counted positive when it falls. Consider `Cc1ccccc1Nc1cc(Nc2ccccc2C)c2ccccc2n1`, for which the inhibition is 28%.
For `CCC[C@@H]([C@@H](CC1CCCCC1)C(=O)N[C@H](C(=O)Nc1nccs1)C(C)(C)SC)N(O)C=O`, the inhibition was 51% (active).
Take `CCNc1cc(C(=O)N[C@@H](Cc2ccccc2)[C@H](O)CNC(C)CC(C)C)c(F)c(N2CCCCS2(=O)=O)c1` (stereo not given in full): the inhibition was 6%.
As for `CC1SC(=S)NC1C(=O)O` (stereo not given), the inhibition is 3%.
Same read-out and setting: then `O=C(Nc1ccc(-c2nc3ccccc3[nH]2)cc1)c1ccc(S(=O)(=O)N2CCc3ccccc32)cc1`, with 32%.
Same read-out and setting: the same measure for `C=CCc1c(C(=O)NCC23CC4CC(CC(C4)C2)C3)[nH]c2ccccc2c1=O`: 40%.
For the molecule `COc1ccc2nccc(NN=Cc3cccc(F)c3)c2c1`, the inhibition was 13%.
Regarding `CN(C)CCC1CCCc2ccc(NC(=O)Nc3cccc(Cl)c3Cl)cc21` (stereo not given), the inhibition is 44%.
As to `O=C(Nc1ccc(Cl)c(C(F)(F)F)c1)NC1CCN(CCCCCNC(=O)[C@@H]2C[C@H]2c2ccc(Cl)c(Cl)c2)CC1`, the inhibition is 79% (active).
As for `CO/C(=C\C=C\c1cc2cc(Cl)c(Cl)cc2[nH]1)C(=O)NC1CCN(CCNc2ccccc2)CC1`, the inhibition was 60% (active).
Take `O=C(Nc1ccc(-c2cccc(-c3nc4ccccc4[nH]3)c2)cc1)Nc1ccc2c(c1)OCO2`: the inhibition was 55% (active).
With `CN1CCN(CC(=O)Nc2ccc(-c3ccc(-c4nc5ccc(C(F)(F)F)cc5[nH]4)cc3)cc2)CC1`, the inhibition was 43%.
Regarding `O=C(c1cccs1)N1CCN(c2ccc([N+](=O)[O-])c(NC3CC3)c2)CC1`, the inhibition is -5%.
As for `CC(C)(C)c1ccccc1SC1=C(O)CC2(CCNCC2)OC1=O`, the inhibition was 0%.
The same measure, in the same setting: the same measure for `Cc1cc(C)c(C(=O)Nc2ccc3nc(C)cc(N)c3c2)c(C)c1`: 12%; for `CC(=O)Nc1ccc(CN(Cc2cccc(OC(C)(C)C)c2)Cc2ccc3c(c2)OCCO3)cc1`: -10%; for `CC1CCCN(S(=O)(=O)c2ccc(NC(=O)c3cc(-c4ccccc4O)n[nH]3)cc2)C1` (stereo not given): 12%.
The same measure, in the same setting: then `CC(=O)c1cccc(NC(=O)NC2CCN(c3ccnc(Nc4ccc(F)cc4)n3)C2)c1` (stereo not given), with 10%; and `O=C(Nc1ccc(C(=O)OCC(c2ccccc2)c2ccccc2)cc1)N[C@@H](Cc1ccc(O)cc1)C(=O)NC1CCN(Cc2ccc(O)cc2)C1` (stereo not given in full), with -9%.
On to `Nc1ccnc2ccc(OCCCCCCc3ccccc3)cc12`, for which the inhibition is 96% (active).
On the same count and under the same terms, the same measure for `COc1ccc(-c2nonc2NC(=O)c2ccc(C(C)(C)C)cc2)cc1OC`: -3%.
On the same count and under the same terms, then `O=C(O)c1ccc2c(c1)N(C(=O)CNCc1ccc(F)cc1)CC(=O)N2CCCc1ccccc1`, with 1%; and `O=C(c1ccc([N+](=O)[O-])o1)N1CCC(c2cn(Cc3cccc(F)c3)c3ccccc23)CC1`, with 1%.
On the same count and under the same terms, the same measure for `CCN=C1NC2=C(CC(C(C)(C)C)CC2)C2(CCC(C(C)(C)C)CC2)S1` (stereo not given): 40%; for `O=C(NCCCCN1CCC(c2ccc3c(c2OC(=O)c2ccc(NC(=O)c4ccc(Cl)cc4)cc2)CCCC3)CC1)c1ccc(NC(=O)c2ccc(Cl)cc2)cc1`: 62% (active).
As to `COc1ccc(C=CC(=O)NC(=O)c2ccccc2OC(=O)c2ccccc2)cc1OC`, the inhibition was 12%.
On the same count and under the same terms, then `Cc1cccc(NC(=O)N(Cc2cc3cc(C)cc(C)c3[nH]c2=O)C2CC2)c1`, with 3%.
For the molecule `CCc1cn2c3c(cc(C(=O)N[C@@H](Cc4ccccc4)[C@H](O)CNCCOC)cc13)N(C)S(=O)(=O)CC2`, the inhibition was 7%.
On the same count and under the same terms, then `CC(C)(C)c1ccc(CN2CCC(NC(=O)c3ccc(-c4cccc(Cl)c4)s3)CC2)cc1`, with 36%.
For `Cc1cc(N[C@@H](CC(C)C)C(=O)NCc2cccs2)nc(NCCc2cccs2)n1`, the inhibition is -3%.
Consider `COC(=O)c1cccc(CNCc2cccc(-c3ccc(-c4nc5c(C)cccc5[nH]4)s3)c2)c1`, for which the inhibition was -4%.
For the molecule `Oc1ccc(-c2ccccc2)cc1CN1CCCCCC1`, the inhibition is 6%.
For the molecule `c1cc(CNC2Cc3ccccc3C2)cc(-c2cnc(N3CCNCC3)nc2)c1`, the inhibition was 43%.
Same read-out and setting: the same measure for `COc1cc(Cc2cnc(N)nc2N)c2ccsc2c1OC`: 5%; for `CC(C)Nc1nc(NCCc2cnc[nH]2)nc(NCc2ccc(Cl)c(Cl)c2)n1`: -3%.
Still for that read-out and setting: the same measure for `COC(=O)C(Cc1ccccc1)C(CSCc1ccc(OC)cc1)C(=O)N[C@@H](C(=O)OC(C)(C)C)c1ccc(C(C)(C)C)cc1` (stereo not given in full): -1%; for `CC[C@H](NC(=O)c1c(CCCN2CCN(c3ccccc3)CC2)c(-c2ccccc2)nc2cc(O)ccc12)c1ccccc1`: 12%.
On to `CC(=O)NC1=NC(C)(C)N(OCCCOc2ccc(Cl)c(Cl)c2)C(NC(C)=O)=N1`, for which the inhibition is 65% (active).
The same measure, in the same setting: then `CC(CN1CCN(C)CC1)C(=O)Nc1ccc(-c2ccc(-c3nc4ccccc4[nH]3)s2)cc1` (stereo not given), with 5%.
The same measure, in the same setting: the same measure for `CCN(c1cc(C)nc(Nc2ccc(Cl)cc2)n1)[C@H]1CCN(Cc2ccccc2)C1`: 46%.
